Assay results as given in PubChem BioAssay (NCATS).
Results filed as inconclusive are left out. Calls of active or inactive are those of the source. Unless noted, calls come from the whole dose curve; as a rule, active = well fitted curve in either direction with a large enough effect (not every such curve was filed as active); inconclusive = small, poorly fitted or top-dose-only effect, or another doubt; inactive = flat fitted curve, though single readings scatter.

Legend:
[1] = target: Lysosomal acid glucosylceramidase (Homo sapiens) (UniProt P04062); test: Glucocerebrosidase-p2 (AID 348; in the data active = potency below about 10 µM; note: potency is the fitted concentration of half-maximal effect); details: purified GBA, blue fluorogenic substrate, 40 min
Summary of the method: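 Compounds titrated from 0.6 nM upwards against 0.2 nM enzyme in pH 5.9 citric acid/KH2PO4, taurocholate, tween-20; blue fluorogenic substrate 80 uM, 40 min room temperature, stopped and read Ex 365/Em 440 for AC50.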

[2] = AP1 Signaling Pathway (AID 357); details: ME-180 AP-1-bla reporter, EGF-induced, beta-lactamase ratio, 5 h; at 7.69 µM (top of the series) unless noted; note: % is set by controls: 0 for no effect and ±100 for the full control effect
Summary of the method: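 ME-180 cells with beta-lactamase reporter under AP-1 response element, stimulated with EC50 EGF; compounds tested in titration series, 5 h at 37 °C. CCF4 substrate added 2.5 h at room temperature; 460/530 nm emission ratio gave %activity and AC50.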

[3] = target: Cytochrome P450 1A2 (Homo sapiens) (UniProt P05177); test: p450-cyp1a2 (AID 410; calls by dose curve; note: potency is the fitted concentration of half-maximal effect;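 for activity change, negative = inhibition: -100% = full effect of reference inhibitor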); details: recombinant CYP1A2, luciferin-ME demethylation, luminescence; series mostly up to 11.4 µM
Summary of the method: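 Human CYP1A2 (20nM) demethylated Luciferin-ME at its Km (100uM) in 100mM KPO4. After 10 min compound preincubation, NADPH regeneration ran the reaction 60 min at room temperature. Luciferin was read by luminescence, normalized to 57 uM furafylline.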

[4] = NFAT Signaling Pathway (AID 444); details: Jurkat NFAT-bla M1, carbachol, beta-lactamase ratio, 5 h; at 7.69 µM (top of the series) unless noted;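 note: carbachol stimulus at about its EC50 of 1 µM final; % is set by controls: 0 for no effect and ±100 for the full control effect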
Summary of the method: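 Jurkat cells with NFAT-driven β-lactamase reporter and co-expressed M1 receptor, stimulated with carbachol (final 1 uM, ~EC50), compound titration, 5 h at 37 °C. CCF4 loaded 1 h at RT; 460/530 nm ratio gave %activity and AC50.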

[5] = Stat Signaling Pathway (AID 446); details: ME-180 SIE beta-lactamase reporter, IL-6 stimulated, 5 h; at 7.69 µM (top of the series) unless noted;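 note: ME-180 cervical cancer cells given 40 pM IL-6 alongside compound; SIE-controlled beta-lactamase reporter measured as 460/530 nm FRET emission ratio; % is set by controls: 0 for no effect and ±100 for the full control effect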
Summary of the method: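 Reporter line: ME-180 cervical carcinoma, SIE-beta-lactamase. Treatment: compound with 40 pM IL-6, 5 hrs, 37 C, in low-serum OPTI-MEM with 10 mM HEPES pH 7.3. Detection: 460/530 nm fluorescence.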

[6] = target: Glucocorticoid receptor (Homo sapiens) (UniProt P04150); test: GR-GFP Redistribution (AID 450;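 active = compounds whose dose series gives a full or clear partial fitted curve of increased nuclear translocation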; note: potency is the fitted concentration of half-maximal effect); details: U2OS GR-GFP nuclear translocation, laser cytometry, 2 h
[7] = target: Glucocorticoid receptor (Homo sapiens) (UniProt P04150); test: GR-EFC Redistribution (AID 451; calls by dose curve; note: potency is the fitted concentration of half-maximal effect); details: CHO-K1 GR-EFC translocation, beta-gal luminescence, 2 h
Summary of the method: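 CHO-K1 cells expressing nuclear EA and GR-ED fragments of b-gal; compounds titrated up to 46 uM final, 2 h at 37 C. GR nuclear translocation read as complemented b-gal luminescence after 1 h RT detection.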

[8] = target: Mitogen-activated protein kinase 10 (Mus musculus) (UniProt Q61831); test: JNK3 AlphaScreen Assay (AID 530); details: JNK3 lysate, c-Jun phosphorylation; series mostly up to 11.4 µM;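 note: kinase came from lysate of stimulated human HepG2 cells; signal reports phosphorylation of biotinylated GST-cJun 1-79 at Ser73 with 10 µM ATP; % is set by controls: 0 for no effect and ±100 for the full control effect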
Summary of the method: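 qHTS format: compounds tested as titrations against IL-1beta/TNF-alpha-activated HepG2 lysate JNK3 with biotin-GST-cJun substrate and 10 uM ATP at room temperature. Loss of anti-phospho-cJun AlphaScreen signal indicates inhibition.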

[9] = target: 3',5'-cyclic-AMP phosphodiesterase 4B (Homo sapiens) (UniProt Q07343); test: qHTS Assay for Inhibitors of PDE-IV (AID 607; active = well fitted activation curve with a large enough effect in the main read-out, with a control signal flat, not every such curve was filed as active; note: % of control where 0% means no effect); details: HEK293 ACTOne CNG channel cells, membrane potential fluorescence; series mostly up to 22.9 µM
Summary of the method: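 Cell-based read-out of cAMP via a modified cyclic nucleotide-gated channel and membrane potential dye (535/590 nm) in HEK293 cells expressing PDE4 endogenously. Compounds tested up to 22.9 uM final; 100 uM RO 20-1724 reference.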

[10] = target: Cytochrome P450 2C19 (Homo sapiens) (UniProt P33261); test: qHTS Assay for Inhibitors and Substrates of Cytochrome P450 2C19 (AID 899; active = well fitted inhibition curve with a large enough effect; note: nearly all actives have a fitted effect of over 60% in size; note: potency is the fitted concentration of half-maximal effect); details: recombinant CYP2C19, luciferin-H EGE luminescence; series mostly up to 11.4 µM
Summary of the method: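 Luminescent read-out of luciferin formed from Luciferin-H EGE (10uM, equal to KM). Enzyme 5nM in 50mM KPO4; compound added, 10 min at 37C, then NADPH regenerating system for 60 min at 37C. Full inhibition defined by 57uM ketoconazole.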

Sequence of 3',5'-cyclic-AMP phosphodiesterase 4B (Homo sapiens) (Q07343 whole entry, looked up): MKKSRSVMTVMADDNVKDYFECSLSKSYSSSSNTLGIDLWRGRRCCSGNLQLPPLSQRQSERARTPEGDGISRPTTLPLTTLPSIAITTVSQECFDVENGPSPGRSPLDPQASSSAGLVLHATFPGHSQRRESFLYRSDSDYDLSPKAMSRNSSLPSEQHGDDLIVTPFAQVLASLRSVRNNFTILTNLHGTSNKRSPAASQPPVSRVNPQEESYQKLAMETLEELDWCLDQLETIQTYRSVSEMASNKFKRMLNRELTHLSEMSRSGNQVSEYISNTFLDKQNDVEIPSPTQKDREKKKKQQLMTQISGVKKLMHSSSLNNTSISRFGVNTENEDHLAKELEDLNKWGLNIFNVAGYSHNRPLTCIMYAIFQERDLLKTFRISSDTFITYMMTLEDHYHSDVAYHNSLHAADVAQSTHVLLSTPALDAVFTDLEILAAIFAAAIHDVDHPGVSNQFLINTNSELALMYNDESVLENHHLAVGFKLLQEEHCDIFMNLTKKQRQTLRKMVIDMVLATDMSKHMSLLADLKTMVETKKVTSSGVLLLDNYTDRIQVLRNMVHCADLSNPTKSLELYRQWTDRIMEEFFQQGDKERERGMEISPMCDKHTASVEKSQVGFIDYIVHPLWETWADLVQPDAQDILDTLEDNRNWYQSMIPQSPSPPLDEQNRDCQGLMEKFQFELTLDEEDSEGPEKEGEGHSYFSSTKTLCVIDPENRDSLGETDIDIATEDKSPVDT
Sequence of Cytochrome P450 2C19 (Homo sapiens) (P33261 whole entry, looked up): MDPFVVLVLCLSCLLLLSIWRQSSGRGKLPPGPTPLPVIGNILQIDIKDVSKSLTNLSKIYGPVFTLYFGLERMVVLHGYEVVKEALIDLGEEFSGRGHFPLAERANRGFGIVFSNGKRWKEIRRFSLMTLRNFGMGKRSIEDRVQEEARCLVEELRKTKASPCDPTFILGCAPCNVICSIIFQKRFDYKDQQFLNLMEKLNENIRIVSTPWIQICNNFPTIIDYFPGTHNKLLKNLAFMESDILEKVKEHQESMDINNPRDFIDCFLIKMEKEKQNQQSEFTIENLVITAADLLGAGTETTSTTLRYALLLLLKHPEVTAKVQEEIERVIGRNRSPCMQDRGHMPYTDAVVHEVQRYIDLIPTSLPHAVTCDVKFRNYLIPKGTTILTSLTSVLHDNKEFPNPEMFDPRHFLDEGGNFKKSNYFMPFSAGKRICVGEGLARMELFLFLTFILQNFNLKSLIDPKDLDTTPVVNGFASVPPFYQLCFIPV
Sequence of Lysosomal acid glucosylceramidase (Homo sapiens) (P04062 whole entry, looked up): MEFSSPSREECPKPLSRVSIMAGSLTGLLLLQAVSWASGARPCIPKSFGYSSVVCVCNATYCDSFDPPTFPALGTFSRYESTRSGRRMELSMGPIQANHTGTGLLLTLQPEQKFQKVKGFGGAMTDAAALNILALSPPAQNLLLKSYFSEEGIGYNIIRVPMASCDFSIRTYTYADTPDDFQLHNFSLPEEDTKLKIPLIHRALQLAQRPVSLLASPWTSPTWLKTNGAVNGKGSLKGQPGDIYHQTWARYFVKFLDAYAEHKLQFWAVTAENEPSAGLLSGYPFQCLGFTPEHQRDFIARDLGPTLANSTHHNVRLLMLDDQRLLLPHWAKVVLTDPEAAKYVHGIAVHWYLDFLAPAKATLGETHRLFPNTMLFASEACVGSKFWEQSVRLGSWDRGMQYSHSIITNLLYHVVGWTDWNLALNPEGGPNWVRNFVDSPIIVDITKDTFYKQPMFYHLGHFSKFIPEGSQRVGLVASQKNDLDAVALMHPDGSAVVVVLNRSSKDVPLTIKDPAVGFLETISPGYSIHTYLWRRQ
Sequence of Cytochrome P450 1A2 (Homo sapiens) (P05177 whole entry, looked up): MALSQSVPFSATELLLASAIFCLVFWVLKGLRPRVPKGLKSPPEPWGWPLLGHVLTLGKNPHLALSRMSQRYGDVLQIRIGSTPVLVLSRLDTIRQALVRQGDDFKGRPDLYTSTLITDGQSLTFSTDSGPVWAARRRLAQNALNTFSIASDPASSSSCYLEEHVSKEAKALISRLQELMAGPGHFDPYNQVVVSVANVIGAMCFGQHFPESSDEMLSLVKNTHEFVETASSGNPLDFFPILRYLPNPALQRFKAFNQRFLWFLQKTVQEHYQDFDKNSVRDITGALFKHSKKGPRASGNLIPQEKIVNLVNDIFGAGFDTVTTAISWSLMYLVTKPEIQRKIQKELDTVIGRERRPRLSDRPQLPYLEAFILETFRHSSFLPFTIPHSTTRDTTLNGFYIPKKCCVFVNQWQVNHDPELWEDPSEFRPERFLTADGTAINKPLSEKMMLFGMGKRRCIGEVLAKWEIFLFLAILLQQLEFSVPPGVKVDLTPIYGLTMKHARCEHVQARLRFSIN
Sequence of Glucocorticoid receptor (Homo sapiens) (P04150 whole entry, looked up, the tested form may be a part): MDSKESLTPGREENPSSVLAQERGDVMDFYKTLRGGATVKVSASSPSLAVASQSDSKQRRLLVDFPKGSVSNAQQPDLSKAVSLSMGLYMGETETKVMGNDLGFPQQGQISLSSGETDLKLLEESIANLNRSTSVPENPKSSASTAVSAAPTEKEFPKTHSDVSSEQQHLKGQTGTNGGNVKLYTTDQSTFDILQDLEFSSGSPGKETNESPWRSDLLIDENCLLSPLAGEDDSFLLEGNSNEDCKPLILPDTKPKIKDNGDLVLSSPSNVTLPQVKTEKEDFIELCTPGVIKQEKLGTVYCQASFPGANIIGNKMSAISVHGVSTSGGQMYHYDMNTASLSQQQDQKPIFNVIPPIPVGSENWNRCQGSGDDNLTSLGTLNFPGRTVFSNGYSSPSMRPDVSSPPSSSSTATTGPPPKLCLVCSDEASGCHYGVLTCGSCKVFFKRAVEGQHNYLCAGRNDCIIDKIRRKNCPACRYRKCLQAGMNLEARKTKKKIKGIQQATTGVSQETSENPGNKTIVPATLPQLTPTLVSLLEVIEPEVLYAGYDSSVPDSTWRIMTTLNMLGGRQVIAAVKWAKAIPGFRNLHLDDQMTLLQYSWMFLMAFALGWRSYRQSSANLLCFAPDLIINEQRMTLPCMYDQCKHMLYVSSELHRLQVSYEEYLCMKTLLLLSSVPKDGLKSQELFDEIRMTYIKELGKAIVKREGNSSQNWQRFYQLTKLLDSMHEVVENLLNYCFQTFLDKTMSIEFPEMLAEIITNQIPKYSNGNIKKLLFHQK

CC(C)(C)c1ccc(OCC(=O)O)c(Cl)c1
inactive: Potency [1] > 11.4 µM | activity change, negative = inhibition [2] -2.54% | Potency [3] | activity change, negative = inhibition [4] 10.5% | activity, negative = inhibition [5] -5.16% | Potency [6] > 46 µM | Potency [7] > 9.22 µM | Potency [8] | Potency [9] | Potency [10]

Cn1c(=O)c2c(nc(C(=N)SCC(=O)O)n2C)n(C)c1=O
inactive: Potency [1] > 11.4 µM | activity change, negative = inhibition [2] -5.29% | activity change, negative = inhibition [4] 4.58% | activity, negative = inhibition [5] -6.13% | Potency [6] > 46 µM | Potency [7] > 9.22 µM | Potency [8] | Potency [9] | Potency [10]
active: Potency [3] 1.26 µM

O=C(O)c1ccc(S(=O)(=O)N=Nc2c(O)[nH]c3ccccc23)cc1
inactive: Potency [1] > 11.4 µM | activity change, negative = inhibition [2] -0.32% | Potency [3] | activity change, negative = inhibition [4] 4.27% | activity, negative = inhibition [5] 21.1% | Potency [6] > 46 µM | Potency [7] > 9.22 µM | Potency [8] | Potency [9] | Potency [10]

O=C(O)C/C(=C\c1ccco1)C(=O)O
inactive: Potency [1] > 11.4 µM | activity change, negative = inhibition [2] 8.65% | activity change, negative = inhibition [3] -11.8% [at 2.29 µM] | activity change, negative = inhibition [4] 9.1% | activity, negative = inhibition [5] 7.2% | Potency [6] > 46 µM | Potency [7] > 9.22 µM | Potency [8] | Potency [9] | Potency [10]

CN1CCc2nc(N)nc(-c3nc(N)nc4c3CN(C)CC4)c2C1
inactive: Potency [1] > 11.4 µM | activity change, negative = inhibition [2] 1.73% | activity change, negative = inhibition [3] -3.9% [at 2.29 µM] | activity change, negative = inhibition [4] 7.63% | activity, negative = inhibition [5] 4.69% | Potency [6] > 46 µM | Potency [7] > 9.22 µM | Potency [8] | Potency [9] | Potency [10]

Clc1ccc(-c2noc(CN3CCCCC3)n2)cc1
active: Potency [3] 0.631 µM | Potency [10] 1.58 µM
inactive: Potency [1] > 11.4 µM | activity change, negative = inhibition [2] 1.13% | activity change, negative = inhibition [4] 2.07% | activity, negative = inhibition [5] -0.202% | Potency [6] > 46 µM | Potency [7] > 9.22 µM | Potency [8] | Potency [9]

Clc1ccccc1C(Nc1ncccn1)Nc1ncccn1
inactive: Potency [1] > 11.4 µM | activity change, negative = inhibition [2] 4.25% | Potency [3] | activity change, negative = inhibition [4] 3.12% | activity, negative = inhibition [5] 3.77% | Potency [6] > 46 µM | Potency [7] > 9.22 µM | Potency [8] | Potency [9] | Potency [10]

CC[C@@H]1CC(=O)N(SC[C@H](N)C(=O)O)C1=O
inactive: Potency [1] > 11.4 µM | activity change, negative = inhibition [2] 1.56% | Potency [3] | activity change, negative = inhibition [4] 12.4% | activity, negative = inhibition [5] 1.84% | Potency [6] > 46 µM | Potency [7] > 9.22 µM | Potency [8] | Potency [9] | Potency [10]

C/C(=N\NC(=O)c1ccncc1)c1ccc2ccccc2c1O
inactive: Potency [1] > 11.4 µM | activity change, negative = inhibition [2] 7.91% | activity change, negative = inhibition [4] -7.25% | activity, negative = inhibition [5] -3.43% | Potency [6] > 46 µM | Potency [7] > 9.22 µM | Potency [8] | Potency [9]
active: Potency [3] 3.98 µM | Potency [10] 0.501 µM

N=C(c1ccc2ccccc2c1)c1ccccc1Cc1ccccc1
inactive: Potency [1] > 11.4 µM | activity change, negative = inhibition [2] 0.881% | activity change, negative = inhibition [4] -18% | activity, negative = inhibition [5] -1.68% | Potency [6] > 46 µM | Potency [7] > 9.22 µM | Potency [8] | Potency [9]
active: Potency [3] 0.501 µM | Potency [10] 3.98 µM

Cn1c(=O)c2c(nc(Cc3ccccc3)n2CC(=O)O)n(C)c1=O
inactive: Potency [1] > 11.4 µM | activity change, negative = inhibition [2] 6.03% | activity change, negative = inhibition [3] -13.2% [at 2.29 µM] | activity change, negative = inhibition [4] 0.0397% | activity, negative = inhibition [5] 10.4% | Potency [6] > 46 µM | Potency [7] > 9.22 µM | Potency [8] | Potency [9] | Potency [10]

O=S(=O)(O)c1cc(O)c2c(N=Cc3ccccc3O)cc(S(=O)(=O)O)cc2c1
active: Potency [10] 1.58 µM
inactive: Potency [1] > 11.4 µM | activity change, negative = inhibition [2] -14.5% | activity change, negative = inhibition [3] -23.7% [at 2.29 µM] | activity change, negative = inhibition [4] 8.24% | activity, negative = inhibition [5] -1.77% | Potency [6] > 46 µM | Potency [7] > 9.22 µM | Potency [8] | Potency [9]

Cc1ccc(S(=O)(=O)N2CCC(C(=O)O)(c3ccccc3)CC2)cc1
inactive: Potency [1] > 11.4 µM | activity change, negative = inhibition [2] 0.56% | Potency [3] | activity change, negative = inhibition [4] 2.33% | activity, negative = inhibition [5] -9.97% | Potency [6] > 46 µM | Potency [7] > 9.22 µM | Potency [8] | Potency [9] | Potency [10]

N=C(N)CCNC(=O)[C@@H]1CCC(N)=N1
inactive: Potency [1] > 11.4 µM | activity change, negative = inhibition [2] 4.22% | activity change, negative = inhibition [3] -3.4% [at 2.29 µM] | activity change, negative = inhibition [4] 3.47% | activity, negative = inhibition [5] 1.16% | Potency [6] > 46 µM | Potency [7] > 9.22 µM | Potency [8] | Potency [9] | Potency [10]

Cc1ccc([C@@]2(C)CC/C(=N/N=C3\CC[C@](C)(c4ccc(C)c(C)c4)c4cc(C)c(C)cc43)c3cc(C)c(C)cc32)cc1C
inactive: Potency [1] > 11.4 µM | activity change, negative = inhibition [2] 5.94% | Potency [3] | activity change, negative = inhibition [4] 7.12% | activity, negative = inhibition [5] 4.03% | Potency [6] > 46 µM | Potency [7] > 9.22 µM | Potency [8] | Potency [9] | Potency [10]
